# Test results: paper PMC7862700, “An all-to-all approach to the identification of sequence-specific readers for epigenetic DNA modifications on cytosine”
# Key:
# Assay in all cases: DAPPL (digital affinity profiling via proximity ligation, sequencing); 10 mM Tris-HCl pH 7.5, 50 mM NaCl, 1 mM DTT, 4% glycerol, room temperature, 30 min; GST-TFs on glutathione beads, 16-mer random dsDNA library, 0.1% formaldehyde crosslink after washing; high values mean tight binding
# FLI1 = target: T1, FLI1 (Homo sapiens, UniProt Q01543 1-452); conditions: protein: recombinant; tags: N-terminal GST; dsDNA, one strand shown
# T1 sequence: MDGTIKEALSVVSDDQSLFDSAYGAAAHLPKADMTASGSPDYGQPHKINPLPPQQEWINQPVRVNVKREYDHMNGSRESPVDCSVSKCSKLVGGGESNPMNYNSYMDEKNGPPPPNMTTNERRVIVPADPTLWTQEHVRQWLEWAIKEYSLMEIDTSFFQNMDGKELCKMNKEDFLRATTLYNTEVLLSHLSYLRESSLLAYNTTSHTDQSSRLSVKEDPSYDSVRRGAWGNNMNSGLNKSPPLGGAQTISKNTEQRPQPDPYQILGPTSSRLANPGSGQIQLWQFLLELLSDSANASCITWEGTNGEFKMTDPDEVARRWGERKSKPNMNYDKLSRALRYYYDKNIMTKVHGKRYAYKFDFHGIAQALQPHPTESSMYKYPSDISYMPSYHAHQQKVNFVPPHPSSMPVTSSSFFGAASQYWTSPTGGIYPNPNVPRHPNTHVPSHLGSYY
# How it was run: (§1)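 Yeast served to express human transcription factors as GST fusions, which were then captured on glutathione beads and labelled with DNA barcodes. Pooled with a tag-only sample, they were incubated with 200 nmole of a 16-mer random double-stranded DNA library for 30 min at room temperature in Tris/NaCl/DTT/glycerol buffer, washed, crosslinked with 0.1% formaldehyde, ligated by proximity, amplified by PCR and sequenced. Dividing each hexamer's read frequency for a factor by its frequency for the tag-only sample gives the binding signal.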
# ELK1 = target: T2, ELK1 (Homo sapiens, UniProt P19419 1-428); conditions: protein: recombinant; tags: N-terminal GST; dsDNA, one strand shown
# T2 sequence: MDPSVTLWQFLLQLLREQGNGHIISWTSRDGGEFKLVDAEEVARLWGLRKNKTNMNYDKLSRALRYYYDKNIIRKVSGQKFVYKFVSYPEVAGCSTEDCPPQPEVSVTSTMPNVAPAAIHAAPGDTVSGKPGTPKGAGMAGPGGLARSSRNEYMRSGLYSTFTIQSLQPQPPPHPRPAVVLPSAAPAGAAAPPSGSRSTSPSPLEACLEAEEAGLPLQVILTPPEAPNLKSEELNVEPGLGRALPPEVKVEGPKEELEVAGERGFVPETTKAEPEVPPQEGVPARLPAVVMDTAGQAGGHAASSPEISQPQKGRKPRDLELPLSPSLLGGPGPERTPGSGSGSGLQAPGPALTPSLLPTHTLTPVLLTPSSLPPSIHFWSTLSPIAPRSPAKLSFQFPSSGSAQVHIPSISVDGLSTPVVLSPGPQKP
# How it was run: as §1
# GABPA = target: T3, GABPA (Homo sapiens, UniProt Q06546 1-454); conditions: protein: recombinant; tags: N-terminal GST; dsDNA, one strand shown
# T3 sequence: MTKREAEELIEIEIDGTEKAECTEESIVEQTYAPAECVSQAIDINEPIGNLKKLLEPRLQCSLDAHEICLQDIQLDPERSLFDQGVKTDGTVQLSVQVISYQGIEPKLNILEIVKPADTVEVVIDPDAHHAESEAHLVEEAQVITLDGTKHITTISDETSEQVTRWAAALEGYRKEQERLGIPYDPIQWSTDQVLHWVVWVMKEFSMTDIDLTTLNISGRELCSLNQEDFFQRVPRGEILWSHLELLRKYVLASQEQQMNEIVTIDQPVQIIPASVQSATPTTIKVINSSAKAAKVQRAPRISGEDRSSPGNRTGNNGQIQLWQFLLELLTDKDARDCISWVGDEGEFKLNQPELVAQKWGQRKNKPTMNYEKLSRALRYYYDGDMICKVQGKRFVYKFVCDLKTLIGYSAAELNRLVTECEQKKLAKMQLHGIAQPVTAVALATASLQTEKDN
# How it was run: as §1
# ERG = target: T4, ERG (Homo sapiens, UniProt P11308 1-479); conditions: protein: recombinant; tags: N-terminal GST; dsDNA, one strand shown
# T4 sequence: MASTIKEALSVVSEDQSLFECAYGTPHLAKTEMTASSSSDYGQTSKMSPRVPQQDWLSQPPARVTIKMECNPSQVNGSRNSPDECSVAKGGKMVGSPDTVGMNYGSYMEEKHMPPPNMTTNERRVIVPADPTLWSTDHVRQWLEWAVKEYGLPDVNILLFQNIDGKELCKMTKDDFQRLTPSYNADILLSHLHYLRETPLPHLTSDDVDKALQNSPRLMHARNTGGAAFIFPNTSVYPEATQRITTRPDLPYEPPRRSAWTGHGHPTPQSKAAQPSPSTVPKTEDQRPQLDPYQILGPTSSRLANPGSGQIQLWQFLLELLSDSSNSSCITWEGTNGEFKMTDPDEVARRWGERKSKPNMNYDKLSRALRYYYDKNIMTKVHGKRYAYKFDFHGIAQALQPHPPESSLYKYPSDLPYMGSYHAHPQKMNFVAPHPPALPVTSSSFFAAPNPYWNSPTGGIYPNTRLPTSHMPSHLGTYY
# How it was run: as §1
# ELF1 = ELF1 (Homo sapiens, UniProt P32519 1-619); conditions: protein: recombinant; tags: N-terminal GST; dsDNA, one strand shown
# ELF1, sequence (P32519 whole entry): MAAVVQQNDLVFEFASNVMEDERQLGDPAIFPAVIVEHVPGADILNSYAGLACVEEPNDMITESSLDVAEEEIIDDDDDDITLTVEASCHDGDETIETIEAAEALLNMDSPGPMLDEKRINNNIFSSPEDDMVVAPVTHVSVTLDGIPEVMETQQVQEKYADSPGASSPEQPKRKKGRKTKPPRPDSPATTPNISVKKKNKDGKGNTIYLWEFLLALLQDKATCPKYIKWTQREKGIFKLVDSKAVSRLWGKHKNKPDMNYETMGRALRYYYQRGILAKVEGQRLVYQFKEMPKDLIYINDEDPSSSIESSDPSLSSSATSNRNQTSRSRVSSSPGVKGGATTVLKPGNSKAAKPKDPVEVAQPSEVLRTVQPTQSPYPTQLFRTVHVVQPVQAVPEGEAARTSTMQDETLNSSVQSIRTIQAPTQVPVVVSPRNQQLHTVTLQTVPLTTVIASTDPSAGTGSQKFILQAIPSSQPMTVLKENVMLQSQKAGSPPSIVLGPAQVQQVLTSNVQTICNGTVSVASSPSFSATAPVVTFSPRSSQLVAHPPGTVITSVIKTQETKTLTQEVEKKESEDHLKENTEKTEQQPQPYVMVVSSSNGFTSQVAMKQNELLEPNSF
# How it was run: as §1
# EHF = target: T5, EHF (Homo sapiens, UniProt Q9NZC4 1-300); conditions: protein: recombinant; tags: N-terminal GST; dsDNA, one strand shown
# T5 sequence: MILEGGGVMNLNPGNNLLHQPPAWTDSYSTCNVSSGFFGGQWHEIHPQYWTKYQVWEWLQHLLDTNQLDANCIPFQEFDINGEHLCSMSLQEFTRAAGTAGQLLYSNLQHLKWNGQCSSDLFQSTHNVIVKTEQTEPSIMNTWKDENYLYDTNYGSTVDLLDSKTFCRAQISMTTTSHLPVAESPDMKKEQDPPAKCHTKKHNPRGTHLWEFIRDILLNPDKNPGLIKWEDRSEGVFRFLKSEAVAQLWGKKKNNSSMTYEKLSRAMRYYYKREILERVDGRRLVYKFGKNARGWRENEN
# How it was run: as §1
# SPI1 = SPI1 (Homo sapiens, UniProt P17947 1-270); conditions: protein: recombinant; tags: N-terminal GST; dsDNA, one strand shown
# How it was run: as §1
# SPIB = SPIB (Homo sapiens, UniProt Q01892 1-262); conditions: protein: recombinant; tags: N-terminal GST; dsDNA, one strand shown
# SPIB, sequence (Q01892 whole entry): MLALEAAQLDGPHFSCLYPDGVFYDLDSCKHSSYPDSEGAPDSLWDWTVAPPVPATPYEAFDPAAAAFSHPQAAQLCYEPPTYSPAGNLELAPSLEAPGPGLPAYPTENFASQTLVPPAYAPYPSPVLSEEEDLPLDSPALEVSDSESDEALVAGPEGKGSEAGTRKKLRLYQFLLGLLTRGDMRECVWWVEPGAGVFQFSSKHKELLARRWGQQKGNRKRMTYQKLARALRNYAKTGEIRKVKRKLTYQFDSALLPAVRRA
# How it was run: as §1
# ELK3 = target: T6, ELK3 (Homo sapiens, UniProt P41970 1-407); conditions: protein: recombinant; tags: N-terminal GST; dsDNA, one strand shown
# T6 sequence: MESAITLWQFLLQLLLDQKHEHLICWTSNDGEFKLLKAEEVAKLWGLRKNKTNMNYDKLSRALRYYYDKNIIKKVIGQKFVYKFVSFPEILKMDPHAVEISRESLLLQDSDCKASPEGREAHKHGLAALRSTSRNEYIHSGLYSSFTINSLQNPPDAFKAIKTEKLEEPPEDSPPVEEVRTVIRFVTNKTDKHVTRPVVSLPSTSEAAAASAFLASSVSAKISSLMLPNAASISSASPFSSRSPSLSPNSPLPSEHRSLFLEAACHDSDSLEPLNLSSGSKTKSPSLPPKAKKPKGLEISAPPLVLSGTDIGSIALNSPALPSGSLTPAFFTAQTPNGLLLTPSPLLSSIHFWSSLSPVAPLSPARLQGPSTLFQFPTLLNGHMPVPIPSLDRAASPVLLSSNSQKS
# How it was run: as §1
# FEV = target: T7, FEV (Homo sapiens, UniProt Q99581 1-238); conditions: protein: recombinant; tags: N-terminal GST; dsDNA, one strand shown
# T7 sequence: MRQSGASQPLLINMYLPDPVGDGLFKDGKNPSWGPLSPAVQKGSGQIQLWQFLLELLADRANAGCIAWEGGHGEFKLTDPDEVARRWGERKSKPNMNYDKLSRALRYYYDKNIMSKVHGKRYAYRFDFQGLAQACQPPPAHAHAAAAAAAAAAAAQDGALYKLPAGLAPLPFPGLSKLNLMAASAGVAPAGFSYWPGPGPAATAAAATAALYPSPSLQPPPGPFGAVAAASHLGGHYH
# How it was run: as §1
# ETV5 = ETV5 (Homo sapiens, UniProt P41161 1-510); conditions: protein: recombinant; tags: N-terminal GST; dsDNA, one strand shown
# ETV5, sequence (P41161 whole entry): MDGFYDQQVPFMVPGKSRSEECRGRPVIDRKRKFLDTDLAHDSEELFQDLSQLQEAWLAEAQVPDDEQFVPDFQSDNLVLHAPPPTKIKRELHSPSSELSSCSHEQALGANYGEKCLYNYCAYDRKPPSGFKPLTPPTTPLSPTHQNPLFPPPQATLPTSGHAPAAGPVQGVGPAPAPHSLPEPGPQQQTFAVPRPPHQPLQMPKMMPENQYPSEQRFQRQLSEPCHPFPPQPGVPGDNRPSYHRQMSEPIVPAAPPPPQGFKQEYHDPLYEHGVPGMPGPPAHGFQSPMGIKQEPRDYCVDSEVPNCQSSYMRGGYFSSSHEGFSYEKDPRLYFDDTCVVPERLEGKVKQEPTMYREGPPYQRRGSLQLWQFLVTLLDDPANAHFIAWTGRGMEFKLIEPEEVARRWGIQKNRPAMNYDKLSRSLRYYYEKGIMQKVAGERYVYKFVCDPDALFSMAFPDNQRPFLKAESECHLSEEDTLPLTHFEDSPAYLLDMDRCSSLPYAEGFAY
# How it was run: as §1
# HSF1 = HSF1 (Homo sapiens, UniProt Q00613 1-529); conditions: protein: recombinant; tags: N-terminal GST; chain copies: 3; dsDNA, one strand shown
# HSF1, sequence (Q00613 whole entry): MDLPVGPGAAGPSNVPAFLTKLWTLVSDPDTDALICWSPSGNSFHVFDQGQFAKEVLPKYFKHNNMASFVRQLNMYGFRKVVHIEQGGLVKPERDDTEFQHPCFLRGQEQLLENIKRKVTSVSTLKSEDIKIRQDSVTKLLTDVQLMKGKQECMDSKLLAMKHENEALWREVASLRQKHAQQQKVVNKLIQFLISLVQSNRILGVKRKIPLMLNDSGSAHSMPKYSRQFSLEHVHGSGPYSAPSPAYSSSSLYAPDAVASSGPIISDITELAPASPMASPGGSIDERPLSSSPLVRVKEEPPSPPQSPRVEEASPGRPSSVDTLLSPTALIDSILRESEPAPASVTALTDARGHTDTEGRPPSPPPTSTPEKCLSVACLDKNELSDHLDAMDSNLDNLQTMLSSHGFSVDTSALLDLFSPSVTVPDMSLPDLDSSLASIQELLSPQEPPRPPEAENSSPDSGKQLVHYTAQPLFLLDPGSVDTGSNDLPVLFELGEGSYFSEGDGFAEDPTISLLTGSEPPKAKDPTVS
# How it was run: as §1
# SPIC = target: T8, SPIC (Homo sapiens, UniProt Q8N5J4 1-248); conditions: protein: recombinant; tags: N-terminal GST; dsDNA, one strand shown
# T8 sequence: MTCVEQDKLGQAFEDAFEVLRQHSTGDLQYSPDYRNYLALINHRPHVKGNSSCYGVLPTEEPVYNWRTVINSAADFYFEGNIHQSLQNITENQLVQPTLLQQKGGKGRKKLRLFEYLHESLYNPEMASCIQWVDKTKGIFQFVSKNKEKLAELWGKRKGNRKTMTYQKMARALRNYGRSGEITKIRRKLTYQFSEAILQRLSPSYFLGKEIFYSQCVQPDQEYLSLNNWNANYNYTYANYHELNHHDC
# How it was run: as §1
# ELF4 = ELF4 (Homo sapiens, UniProt Q99607 1-663); conditions: protein: recombinant; tags: N-terminal GST; dsDNA, one strand shown
# ELF4, sequence (Q99607 whole entry): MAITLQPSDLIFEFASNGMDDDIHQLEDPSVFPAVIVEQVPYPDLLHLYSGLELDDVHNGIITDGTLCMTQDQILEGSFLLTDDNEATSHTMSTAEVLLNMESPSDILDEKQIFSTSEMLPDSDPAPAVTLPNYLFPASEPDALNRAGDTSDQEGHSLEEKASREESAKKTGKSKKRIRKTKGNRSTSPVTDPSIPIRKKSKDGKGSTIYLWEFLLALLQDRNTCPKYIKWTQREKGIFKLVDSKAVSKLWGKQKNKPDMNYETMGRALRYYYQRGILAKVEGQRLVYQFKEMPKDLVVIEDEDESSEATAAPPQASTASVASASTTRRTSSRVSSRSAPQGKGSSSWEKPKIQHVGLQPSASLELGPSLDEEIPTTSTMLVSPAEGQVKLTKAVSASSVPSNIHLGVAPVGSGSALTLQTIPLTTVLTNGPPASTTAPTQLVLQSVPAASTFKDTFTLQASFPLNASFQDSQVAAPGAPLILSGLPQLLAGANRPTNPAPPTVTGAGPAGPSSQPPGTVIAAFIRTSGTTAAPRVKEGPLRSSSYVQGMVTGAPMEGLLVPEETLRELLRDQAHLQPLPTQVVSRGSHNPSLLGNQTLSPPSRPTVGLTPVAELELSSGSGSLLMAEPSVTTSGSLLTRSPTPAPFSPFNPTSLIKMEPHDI
# How it was run: as §1
# ELK4 = target: T9, ELK4 (Homo sapiens, UniProt P28324-2 1-405); conditions: protein: recombinant; tags: N-terminal GST; dsDNA, one strand shown
# T9 sequence: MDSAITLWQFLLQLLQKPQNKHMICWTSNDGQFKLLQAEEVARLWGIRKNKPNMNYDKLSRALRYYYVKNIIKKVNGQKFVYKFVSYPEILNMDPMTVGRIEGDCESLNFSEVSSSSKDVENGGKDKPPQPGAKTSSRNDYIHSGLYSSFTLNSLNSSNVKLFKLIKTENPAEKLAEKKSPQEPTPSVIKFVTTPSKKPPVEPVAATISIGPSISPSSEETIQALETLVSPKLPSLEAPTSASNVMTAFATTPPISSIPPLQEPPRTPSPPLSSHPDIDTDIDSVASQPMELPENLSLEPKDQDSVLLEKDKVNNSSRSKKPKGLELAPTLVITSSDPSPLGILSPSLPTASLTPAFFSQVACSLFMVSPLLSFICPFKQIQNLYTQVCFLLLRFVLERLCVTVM
# How it was run: as §1
# ETV2 = target: T10, ETV2 (Homo sapiens, UniProt O00321 1-342); conditions: protein: recombinant; tags: N-terminal GST; dsDNA, one strand shown
# T10 sequence: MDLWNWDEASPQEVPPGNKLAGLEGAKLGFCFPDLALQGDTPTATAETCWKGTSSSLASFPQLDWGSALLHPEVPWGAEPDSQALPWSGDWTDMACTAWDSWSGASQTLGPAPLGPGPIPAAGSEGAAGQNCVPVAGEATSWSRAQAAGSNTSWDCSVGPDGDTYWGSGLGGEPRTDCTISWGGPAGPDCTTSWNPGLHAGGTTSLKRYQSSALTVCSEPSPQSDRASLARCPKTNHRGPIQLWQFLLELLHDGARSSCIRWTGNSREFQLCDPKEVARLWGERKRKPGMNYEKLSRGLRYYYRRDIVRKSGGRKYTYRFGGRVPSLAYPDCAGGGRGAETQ
# How it was run: as §1
# ELF3 = target: T11, ELF3 (Homo sapiens, UniProt P78545 1-371); conditions: protein: recombinant; tags: N-terminal GST; dsDNA, one strand shown
# T11 sequence: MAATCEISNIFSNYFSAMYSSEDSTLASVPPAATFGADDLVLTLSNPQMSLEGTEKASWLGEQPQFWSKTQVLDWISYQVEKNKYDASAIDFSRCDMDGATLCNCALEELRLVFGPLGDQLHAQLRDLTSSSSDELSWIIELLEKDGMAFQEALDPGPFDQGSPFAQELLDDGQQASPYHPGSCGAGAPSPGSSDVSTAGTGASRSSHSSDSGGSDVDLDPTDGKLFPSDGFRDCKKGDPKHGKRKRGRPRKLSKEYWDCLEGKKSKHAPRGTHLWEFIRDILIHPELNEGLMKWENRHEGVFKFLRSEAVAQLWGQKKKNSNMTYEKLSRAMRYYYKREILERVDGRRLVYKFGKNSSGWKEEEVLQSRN
# How it was run: as §1
# CRX = CRX (Homo sapiens, UniProt O43186 1-299); conditions: protein: recombinant; tags: N-terminal GST; dsDNA, one strand shown
# CRX, sequence (O43186 whole entry): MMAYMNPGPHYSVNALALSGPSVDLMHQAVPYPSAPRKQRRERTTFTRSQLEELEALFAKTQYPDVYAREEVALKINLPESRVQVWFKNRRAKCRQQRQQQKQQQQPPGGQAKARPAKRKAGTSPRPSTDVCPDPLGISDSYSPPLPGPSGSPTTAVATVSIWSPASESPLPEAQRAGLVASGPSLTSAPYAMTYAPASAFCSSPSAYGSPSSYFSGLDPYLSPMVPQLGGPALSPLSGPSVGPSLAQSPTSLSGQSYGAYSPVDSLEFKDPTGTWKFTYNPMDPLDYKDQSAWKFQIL
# How it was run: as §1
# ETV1 = ETV1 (Homo sapiens, UniProt P50549 1-477); conditions: protein: recombinant; tags: N-terminal GST; dsDNA, one strand shown
# ETV1, sequence (P50549 whole entry): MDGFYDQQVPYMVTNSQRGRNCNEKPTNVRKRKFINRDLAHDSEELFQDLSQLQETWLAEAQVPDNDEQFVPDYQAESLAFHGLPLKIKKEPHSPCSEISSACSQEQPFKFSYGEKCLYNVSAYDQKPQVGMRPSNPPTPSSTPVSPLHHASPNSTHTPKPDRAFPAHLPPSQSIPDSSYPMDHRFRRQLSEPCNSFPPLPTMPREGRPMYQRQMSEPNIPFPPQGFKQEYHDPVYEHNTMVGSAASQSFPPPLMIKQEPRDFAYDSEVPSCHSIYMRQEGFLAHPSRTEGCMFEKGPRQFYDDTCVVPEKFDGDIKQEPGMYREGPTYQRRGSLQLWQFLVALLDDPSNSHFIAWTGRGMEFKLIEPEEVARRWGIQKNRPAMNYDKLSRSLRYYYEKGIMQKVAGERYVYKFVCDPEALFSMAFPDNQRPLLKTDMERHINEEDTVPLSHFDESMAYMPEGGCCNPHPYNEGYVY
# How it was run: as §1
sequence,measurement,setting,value
CGGCTC,binding signal,FLI1,"1.27 fold enrichment (6-mer frequency, TF over GST control)"
same,binding signal,ELK1,"1.29 fold enrichment (6-mer frequency, TF over GST control)"
same,binding signal,GABPA,"1.2 fold enrichment (6-mer frequency, TF over GST control)"
same,binding signal,ERG,"1.33 fold enrichment (6-mer frequency, TF over GST control)"
same,binding signal,ELF1,"1.27 fold enrichment (6-mer frequency, TF over GST control)"
same,binding signal,EHF,"1.31 fold enrichment (6-mer frequency, TF over GST control)"
same,binding signal,SPI1,"1.33 fold enrichment (6-mer frequency, TF over GST control)"
same,binding signal,SPIB,"1.33 fold enrichment (6-mer frequency, TF over GST control)"
same,binding signal,ELK3,"1.31 fold enrichment (6-mer frequency, TF over GST control)"
same,binding signal,FEV,"1.33 fold enrichment (6-mer frequency, TF over GST control)"
same,binding signal,ETV5,"1.28 fold enrichment (6-mer frequency, TF over GST control)"
same,binding signal,HSF1,"1.21 fold enrichment (6-mer frequency, TF over GST control)"
same,binding signal,SPIC,"1.23 fold enrichment (6-mer frequency, TF over GST control)"
same,binding signal,ELF4,"1.35 fold enrichment (6-mer frequency, TF over GST control)"
same,binding signal,ELK4,"1.22 fold enrichment (6-mer frequency, TF over GST control)"
same,binding signal,ETV2,"1.42 fold enrichment (6-mer frequency, TF over GST control)"
same,binding signal,ELF3,"1.48 fold enrichment (6-mer frequency, TF over GST control)"
same,binding signal,CRX,"1.26 fold enrichment (6-mer frequency, TF over GST control)"
same,binding signal,ETV1,"1.29 fold enrichment (6-mer frequency, TF over GST control)"
